The supplement of paper PMC10981050
“And” between values parts separate entries of the source, which are not always exact repeats. Equal entries are not always repeated. Structures can show the parent of a compound that is named as a salt.

Columns and labels:
Assay in all cases: cell viability relative to vehicle control; higher = less cytotoxic
Details in all cases: 10 µM
[1] = tested on: K562
In short: (§1)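 CRISPR-edited mutant clones and isogenic wild-type clones from four leukaemia lines were screened against Selleck bioactive, kinase and epigenetic probe libraries, with identity-inconsistent compounds excluded. Each compound was acoustically dispensed at a single 10 µM dose into 384-well plates holding 2000 cells in 50 µL medium per well. After 48 h the supernatant was removed and CellTiter-Glo luminescence was read. Viability was expressed as percent of the on-plate vehicle control and analysed in Genedata Screener.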

[2] = tested on: MARIMO
In short: as §1

[3] = tested on: MOLM14
In short: as §1

[4] = tested on: OCI-AML2
In short: as §1

| SMILES | cell viability ([1]; SRSF2 genotype: SRSF2 P95H/wt) | cell viability ([1]; SRSF2 genotype: SRSF2 wt/wt) [%] | cell viability ([2]; SRSF2 genotype: SRSF2 P95H/wt) [%] | cell viability ([2]; SRSF2 genotype: SRSF2 wt/wt) [%] | cell viability ([3]; SRSF2 genotype: SRSF2 P95H/wt) [%] | cell viability ([3]; SRSF2 genotype: SRSF2 wt/wt) [%] | cell viability ([4]; SRSF2 genotype: P95H/wt) [%] | cell viability ([4]; SRSF2 genotype: wt/wt) [%] |
| --- | --- | --- | --- | --- | --- | --- | --- | --- |
| O=C(c1ccc(Cl)cc1)N(Cc1ccccc1)C1CCCCC1 | 86.1% and 92.9% | 92.3 | 75.2 | 84.1 | 78.1 | 94.6 | 72.5 | 81.8 |
| CC1CNc2c(cccc2S(=O)(=O)N[C@@H](CCCNC(=N)N)C(=O)N2CC[C@@H](C)C[C@@H]2C(=O)O)C1 (some centres undefined) [Argatroban Monohydrate] | 103% and 94.3% | 96.2 | 96.9 | 103 | 97.8 | 106 | 93.6 | 94 |
| CN1C(N)=N[C@](C)(c2cc(NC(=O)c3ccc(F)cn3)ccc2F)CS1(=O)=O [Verubecestat (MK-8931) Trifluoroacetat] | 97.5% and 98.8% | 96.9 | 98.1 | 108 | 95.8 | 102 | 99.8 | 107 |
| c1ccc2[nH]c(-c3cscn3)nc2c1 [Thiabendazole] | 105% and 101% | 106 | 98.8 | 103 | 97.8 | 99 | 93.6 | 105 |
| OCCOc1ccc(/C(=C(/CCCl)c2ccccc2)c2ccccc2)cc1 [Ospemifene] | 101% and 99.5% | 96.5 | 105 | 109 | 79.3 | 99.9 | 88.2 | 96.3 |
| CCOC(=O)n1ccn(C)c1=S [Carbimazole] | 107% and 106% | 113 | 110 | 103 | 103 | 111 | 108 | 97.4 |
| C=C(C)C1CCC2(C)CCC(=O)C(C)=C2C1 (centres undefined) | 111% and 105% | 112 | 106 | 100 | 112 | 110 | 102 | 101 |
| CNC(=O)c1cc(COc2nnc(Nc3ccc(Cl)cc3)c3ccoc23)ccn1 [Telatinib (BAY 57-9352)] | 94.6% and 90.8% | 98.7 | 106 | 106 | 108 | 97.3 | 90.6 | 99.5 |
| CCOC(=O)C=P(c1ccccc1)(c1ccccc1)c1ccccc1 [Ethyl (triphenylphosphoranylidene) acetate] | 96.8% and 92.7% | 98.4 | 90 | 99.2 | 84.5 | 93 | 90.2 | 84.8 |
| C=CC(=O)N1CCC(Oc2cc3c(Nc4ccc(Cl)c(Cl)c4F)ncnc3cc2OC)CC1 [Poziotinib (HM781-36B)] | 56% and 63.7% | 65.6 | 71.9 | 72.6 | 53.4 | 58 | 73.7 | 66.7 |
| CN1CCN(C(=O)c2cc3cc(Cl)ccc3[nH]2)CC1 | 99% and 97.5% | 98.6 | 100 | 98.7 | 92.6 | 99.3 | 109 | 96.6 |
| O=c1cc(-c2ccccc2)oc2cc(O)cc(O)c12 [Chrysin] | 100% and 104% | 105 | 93 | 107 | 81.1 | 93.7 | 86.7 | 75.3 |
| CC(C(=O)O)c1ccc2c(c1)CC(=O)c1ccccc1S2 (centres undefined) [Zaltoprofen] | 102% and 98.4% | 97.7 | 96.8 | 103 | 99.1 | 98.8 | 94.4 | 104 |
| O=C(c1ccc(/C=C/c2n[nH]c3ccccc23)cc1)N1CCNCC1 | 42.2% and 62.9% | 27.7 | 38.9 | 36.2 | 2.78 | 7.69 | 7.33 | 14.9 |
| COc1cc(NC(=O)c2ccc(-c3ccc(Cl)cc3)o2)cc(OC)c1 | 105% and 102% | 103 | 99 | 105 | 113 | 115 | 97.4 | 92.8 |
| CC(C)Oc1ccc(-c2nc(-c3cccc4c3CC[C@@H]4NCCO)no2)cc1C#N [Ozanimod (RPC1063)] | 34% and 30.5% | 30.6 | 27.3 | 32.2 | 38.6 | 40.5 | 29 | 34.4 |
| CNC(=O)Nc1ccc(-c2nc(N3CC4CCC(C3)O4)c3cnn(C4CCC5(CC4)OCCO5)c3n2)cc1 | 40.7% and 42.8% | 34.4 | 57.6 | 45 | 36 | 28.1 | 29 | 28.7 |
| Cc1cc(-c2ccc(CC(=O)Nc3ccc(-c4cccnc4)cc3)cc2)ccn1 | 77% and 83% | 86.9 | 81.5 | 86.3 | 103 | 102 | 74 | 78.9 |
| COc1ccc(C[C@@H]2c3cc(OC)c(OC)cc3CC[N@+]2(C)CCC(=O)OCCCCCOC(=O)CC[N@@+]2(C)CCc3cc(OC)c(OC)cc3[C@H]2Cc2ccc(OC)c(OC)c2)cc1OC [Cisatracurium besylate (Nimbex)] | 93.3% and 95.8% | 92.4 | 79 | 94 | 70.7 | 93 | 99.5 | 111 |
| Cc1c(-c2ccc(C(N)=O)c3[nH]c4cc(C(C)(C)O)ccc4c23)cccc1-n1cnc2ccccc2c1=O | 80.1% and 89.9% | 92.2 | 73.5 | 66.2 | 48.4 | 54.8 | 43.6 | 46.2 |
| CC(C)OC(=O)CCC/C=C\C[C@@H]1[C@@H](CC[C@@H](O)CCc2ccccc2)[C@H](O)C[C@@H]1O [Latanoprost] | 93% and 96.4% | 90.1 | 89.6 | 92.5 | 88 | 103 | 97.8 | 98.3 |
| Clc1ccc(COC(Cn2ccnc2)c2ccc(Cl)cc2Cl)c(Cl)c1 (centres undefined) [Miconazole (Monistat)] | 65.6% and 81% | 62.2 | 61.1 | 73 | 67.2 | 54.8 | 65.5 | 54.4 |

| SMILES | cell viability ([1]; SRSF2 genotype: SRSF2 P95H/wt) | cell viability ([1]; SRSF2 genotype: SRSF2 wt/wt) [%] | cell viability ([2]; SRSF2 genotype: SRSF2 P95H/wt) [%] | cell viability ([2]; SRSF2 genotype: SRSF2 wt/wt) [%] | cell viability ([3]; SRSF2 genotype: SRSF2 P95H/wt) [%] | cell viability ([3]; SRSF2 genotype: SRSF2 wt/wt) [%] | cell viability ([4]; SRSF2 genotype: P95H/wt) [%] | cell viability ([4]; SRSF2 genotype: wt/wt) [%] |
| --- | --- | --- | --- | --- | --- | --- | --- | --- |
| COc1cc2c(cc1OC)CN(CCc1ccc(NC(=O)c3cc(OC)c(OC)cc3NC(=O)c3cnc4ccccc4c3)cc1)CC2 [Tariquidar] | 94.6% and 105% | 96.9 | 95.3 | 105 | 93.5 | 95.7 | 96.4 | 100 |
| O=c1[nH]ccc2c(S(=O)(=O)N3CCCNCC3)cccc12 [Hydroxyfasudil (HA-1100)HCl] | 95.5% and 99.7% | 96.5 | 96.5 | 92.7 | 95.6 | 101 | 95.7 | 90.5 |
| O=C(Nc1cccc(C2=NCCN2)c1)Nc1cccc(C2=NCCN2)c1 [Imidocarb dipropionate] | 98.4% and 92.2% | 95.3 | 91.5 | 103 | 80.2 | 87.7 | 88.6 | 89.4 |
| CN1CCN2c3ccccc3Cc3ccccc3C2C1 (centres undefined) [Mianserin HCl] | 92.5% and 97.9% | 92.2 | 83.7 | 86.5 | 93.5 | 97.8 | 91.2 | 86.4 |
| CCCCCCCCc1ccc(CCC(N)(CO)CO)cc1 [Fingolimod (FTY720) HCl] | 0.63% | 0.58 | 0.4 | 0.42 | 0.4 | 0.39 | 0.36 | 0.44 |
| CC12CC3CC(C)(C1)CC(N)(C3)C2 [Memantine hydrochloride (Namenda)] | 101% and 93.1% | 93.6 | 88.7 | 98.8 | 89.7 | 101 | 90.3 | 103 |
| CCc1ccc(/C=C2/SC(=S)NC2=O)cc1 | 106% and 101% | 102 | 100 | 108 | 105 | 104 | 91 | 91.2 |
| C1CCN2C[C@@H]3C[C@@H](CN4CCCC[C@@H]34)[C@H]2C1 [Sparteine] | 95% and 97.6% | 91.1 | 96.8 | 94.9 | 99 | 94.8 | 97.5 | 94.3 |
| Cn1c([N+](=O)[O-])cnc1COC(N)=O [Ronidazole] | 95.1% and 89% | 92.3 | 97.3 | 97.3 | 96 | 99.5 | 90.8 | 102 |
| O=C(NOCC1CC1)c1ccc(F)c(F)c1Nc1ccc(I)cc1Cl | 74.9% and 78.8% | 69.2 | 37.4 | 35.4 | 39.2 | 30.4 | 39.5 | 46.5 |
| Cc1ccc(O)c(O)c1 [4-Methylcatechol] | 94.8% and 90.4% | 98.3 | 61.1 | 89.5 | 75.4 | 85.3 | 94 | 90.9 |
| Cc1nc(C)c(C)nc1C [Ligustrazine hydrochloride] | 97.2% and 97.7% | 91.8 | 89.8 | 102 | 95.8 | 98.7 | 87.8 | 107 |
| COc1cc(/C=C/C(=O)OC[C@H]2O[C@H](O[C@]3(CO)O[C@H](CO)[C@@H](O)[C@@H]3OC(=O)/C=C/c3cc(OC)c(O)c(OC)c3)[C@H](O)[C@@H](O)[C@@H]2O)cc(OC)c1O [3,6'-Disinapoyl sucrose] | 106% and 103% | 101 | 106 | 109 | 112 | 105 | 102 | 105 |
| O=C(O)CCc1ccc(NCc2cccc(Oc3ccccc3)c2)cc1 | 94.2% and 89.7% | 111 | 82.4 | 93.1 | 94.2 | 95.7 | 91 | 92.7 |
| Cc1ccccc1C(OCCN(C)C)c1ccccc1 (centres undefined) [Orphenadrine citrate (Norflex)] | 96.7% and 92% | 91.3 | 79.7 | 97.3 | 93.3 | 98.1 | 83.2 | 95 |
| Oc1ccc(OC2CCCCO2)cc1 (centres undefined) [Deoxyarbutin] | 104% and 99.3% | 105 | 84.6 | 93.3 | 83.3 | 81.9 | 87.4 | 83.2 |
| Cc1ccccc1C(=O)Nc1ccc(C(=O)N2CCCC(O)c3cc(Cl)ccc32)c(C)c1 (centres undefined) | 89.3% and 84.8% | 85.7 | 80.7 | 99.9 | 84.2 | 91.7 | 91.6 | 83 |
| Cc1ccccc1N=Nc1ccc(NC(=O)c2ccnn2C)c(C)c1 | 84.3% and 77.9% | 88 | 82.3 | 87.2 | 102 | 95 | 73.1 | 74.5 |
| CCc1cc(/C(C)=N/OCc2ccc(C3CCCCC3)c(C(F)(F)F)c2)ccc1CN1CC(C(=O)O)C1 [BAF312 (Siponimod)] | 86.8% and 89.2% | 87 | 79.3 | 67.2 | 66.5 | 66.3 | 48.1 | 49.8 |
| C[C@@]1(c2cc(-c3cncnc3)c(F)cc2F)CCSC(N)=N1 | 100% and 99.9% | 100 | 104 | 105 | 92.2 | 102 | 100 | 99.2 |
| C[C@@H](N)[C@H]1CC[C@H](C(=O)Nc2ccncc2)CC1 | 105% and 97.4% | 102 | 93.7 | 94.6 | 97.2 | 96.9 | 85.9 | 91.2 |
